GDH-TPI inh = GDH-TPI coupled enzyme inhibition counter-screen | GDH-TPI coupled enzyme counterscreen, NADH absorbance | inhibition, % at 4.8 µM | hit rate 1.2% among 360,000;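 note: 0% = DMSO wells and 100% = wells lacking the enzyme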
FBA Mtb inh = inhibitors of M. tuberculosis fructose-bisphosphate aldolase; purified M. tuberculosis FBA, fluorescence read-out; inhibition, % at 1 µM; hit rate 2.3% among 360,000; AID 588726; in the data active = inhibition above about 27%;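 note: 0% = vehicle and 100% = reference inhibitor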
Mtb betalactam = beta-lactam sensitization of Mtb H37Rv; M. tuberculosis H37Rv growth with meropenem, percent inhibition; inhibition, % at 25 µM; hit rate 0.27% among 330,000; call rule not given here;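 note: growth measured after seven days incubation then overnight dye step; 0% = bacteria only wells and 100% = bacteria with antibiotic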
CCHFV vOTU inh = blocks the CCHF virus ovarian tumor domain protease; inhibition, % at 11.5 µM; CCHFV vOTU protease, Pep-AMC fluorescence; AID 651958; hit rate 0.55% among 370,000; note: 0% = vehicle wells with enzyme and 100% = no enzyme wells
MazEF act = increases E. coli MazEF RNase cleavage of RNA; activation, % at 20 µM; hit rate 0.32% among 350,000; AID 504720; P0AE70; FAM/BHQ RNA-DNA oligo cleavage fluorescence, 5 h; in the data active = activation above about 50%
Target sequence (P0AE70 whole entry, looked up): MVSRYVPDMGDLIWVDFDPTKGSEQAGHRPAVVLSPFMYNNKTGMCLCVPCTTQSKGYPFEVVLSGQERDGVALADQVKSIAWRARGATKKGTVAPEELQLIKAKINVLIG
Starred values were filed as active, the others as inactive; ? = inconclusive; . = not tested or not shown; + = active, no number. In the library only some 4% were active in any assay of this set; here they are far more common. Cut-off read from the data, not from the text of the source, unless noted: active = inhibition above about 30%; inactive = the rest.

SMILES	GDH-TPI inh	FBA Mtb inh	Mtb betalactam	CCHFV vOTU inh	MazEF act
CCCNC(=O)C1(C)CCCN(Cc2cccc(C#N)c2)C1 (centres undefined)	8	5	.	-1	.
C[C@@H]1C[C@H](O)CCCCCC(=O)Cc2cc(O)cc(O)c2C(=O)O1	.	.	.	9	.
Cc1cc(N2CCN(CC(C)(C)O)C[C@H]2C)ccc1N1CCN(Cc2ccccc2)[C@@H](C)C1	.	.	.	23	.
O=C(CSc1nc2nc(-c3cccs3)cc(C(F)(F)F)c2c(=O)[nH]1)Nc1c(F)c(F)c(F)c(F)c1F	7	4	-2	-4	-4
O=C(Nc1ccc(-c2nc3cccnc3s2)cc1)C1CCCO1 (centres undefined)	33*	+	3	-145	11
Cc1ccc(-c2cc(C(=O)n3cnc4ccccc43)c3ccccc3n2)cc1C	8	50*	29	-19	-3
Cc1ccc2nc3c(cc(C(=O)NCCc4ccccc4)c(=N)n3CCCN3CCOCC3)c(=O)n2c1	1	122*	7	-110	24
CC1S/C(=N/N=C/c2cccs2)NC1=O (centres undefined)	42*	0	22	8	4
COC(=O)[C@]12C[C@H](CC(=O)N3CCN(C(=O)c4ccco4)CC3)C(=O)N(CCc3ccc(OC)c(OC)c3)C1=C[C@H](C(C)(C)C)O[C@@H]2C	.	.	.	-1	.
O=C(Nc1ccc(Cl)cc1)N1CCN(Cc2nc3ccccc3c(=O)[nH]2)CC1	.	.	.	1	.
CC[C@@H](CCCc1ccc(OC)cc1)CCC(=O)N(c1ccccc1)c1ccccc1	.	.	.	3	.
Cc1ccc(-c2c3c([nH]c(=S)c2C#N)CCCC3)o1	12	0	-2	1	88*
COc1ccc(CNS(=O)(=O)c2cc(CN3C(=O)c4cccnc4C3=O)ccc2OC)cc1	-6	1	-2	0	-3
O=C(Nc1ccc(F)cc1)OCc1cn(Cc2ccccc2)nn1	.	.	.	-2	.
O=[N+]([O-])c1cccc(-c2nc(-c3cccs3)c(-c3cccs3)[nH]2)c1	17	0	2	16	111*
Cc1ccc(C(=O)N/C(=C\c2ccc(-c3ccc(Br)cc3)o2)C(=O)NCCCN(C)C)cc1	10	1	99	9	-36
N#CC(C#N)=C1C=CC=CN1/C(=C\c1ccco1)C(=O)c1ccccc1	34*	3	1	-14	6
COc1ccc(CCNC(=O)c2cc3c(=O)n4ccccc4nc3n(CC3CCCO3)c2=N)cc1 (centres undefined)	16	15	.	-11	15
C/C(=N\O)C(C)(C)Nc1ccc(Br)cc1	5	-3	-7	-5	53*
COc1ccc(-c2cc(=O)c3c(OC)c(OC)c(OC)c(OC)c3o2)cc1	51*	2	.	-1	6
COc1ccc(-c2nnc(NC(=O)c3ccc(S(=O)(=O)N4CCCc5ccccc54)cc3)o2)cc1	37*	-1	81	.	3
CCOC(=O)N1CCN(C(=O)c2cc3c(s2)-c2c(C)cccc2OC3)CC1	21	143*	-2	-136	3
O=C(c1ccc(F)cc1)N1CCN(c2ccc(N3CCOCC3)nn2)CC1	2	21	-7	-45	8
CCN=C1NC(c2ccc(C(F)(F)F)cc2)C(C(=O)OC)=C(C)N1Cc1ccccc1C(F)(F)F (centres undefined)	.	.	.	11	.
C[C@@H]1CN([C@H](C)CO)C(=O)CCCn2nncc2CO[C@@H]1CN(C)C(=O)Nc1cccc2ccccc12	-6	8	.	-7	3
SMILES	GDH-TPI inh	FBA Mtb inh	Mtb betalactam	CCHFV vOTU inh	MazEF act
COc1cccc(/C=N/Nc2nc(Nc3ccccc3)nc(-n3nc(C)cc3C)n2)c1O	-5	1	99	16	-4
O=S(=O)(O)c1ccc(N2N=C(c3ccccc3)CC2c2ccccc2)cc1 (centres undefined)	18	+	-6	-295	0
Cc1c(C(=O)N2CCCCC2)sc(NC(=O)c2ccco2)c1C#N	40*	-2	-11	4	2
CC(C)N1CCCCC(NC(=O)c2ccc(F)cc2)C1=O (centres undefined)	.	.	.	2	.
O=C(NCC1COc2ccccc2O1)c1ccc(NC(=O)c2cccc(F)c2F)cc1 (centres undefined)	.	.	.	2	.
COc1ccc(NC(=O)c2sc3nc(-c4cccnc4)ccc3c2N)cc1	39*	-1	-7	-7	-13
C=CC[C@H]1c2ccccc2[C@H]2N3N=Cc4ccccc4[C@H]3[C@H](CCCC)C(=O)N2N1C(=O)NCc1ccccc1	.	.	.	5	.
CC1=CC=CC2=NC(=O)CC(C)(C(=O)N(CC(=O)NC(C)C)C3CCCC3)N12 (centres undefined)	15	128*	?	.	0
Clc1ccc2c(c1)-c1ccccc1C1=NCCN12	20	51*	.	-5	15
CCCCOc1ccc(C2OC34CCCCC3C(C#N)(C#N)C2(C#N)C(=N)O4)cc1 (centres undefined)	-3	73*	-1	.	-134
Cc1ccccc1C(=O)NC1CCCCN(Cc2cccc(F)c2)C1=O (centres undefined)	.	.	.	-6	.
